# Measured values reported in PubChem BioAssay.
# “And” between values parts separate entries of the source, which are not always exact repeats. Equal entries are not always repeated. Inconclusive results are not listed. More than one record can exist for a structure, and the calls need not agree. The source made the active and inactive calls.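 Rule for the calls, unless noted: active = normalized viability below 100% at a tested concentration; inactive = the rest.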
# Tests used:
# [1] = growth inhibition of DIPG glioma cells, dose response, cell-based, SU-DIPG-XIII, MIPE4.0, CellTiter-Glo, qHTS (AID 1347061; cut-off not given, nearly all actives have AC50 up to about 37 µM;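 note: cells exposed to compound for 48 hours before readout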); details: SU-DIPG-XIII viability, CellTiter-Glo ATP luminescence
# [2] = growth inhibition of DIPG glioma cells, dose response, cell-based, JHH-DIPG-1, MIPE4.0, CellTiter-Glo, qHTS (AID 1347062; cut-off not given, nearly all actives have AC50 up to about 27 µM); details: JHH-DIPG-1 viability, CellTiter-Glo ATP luminescence
# [3] = growth inhibition of DIPG glioma cells, dose response, cell-based, SU-DIPG-IV, MIPE4.0, CellTiter-Glo, qHTS (AID 1347063; cut-off not given, nearly all actives have AC50 up to about 30 µM;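 note: compound exposure lasted 48 hours before the viability readout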); details: SU-DIPG-IV viability, CellTiter-Glo ATP luminescence
# [4] = viability loss in pontine glioma line – cell-based, SU-DIPG-XXV, MIPE5.0, CellTiter-Glo, qHTS, dose response (AID 1347065; cut-off not given, nearly all actives have AC50 up to about 26 µM;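 note: cells exposed to compound for 48 hours before ATP readout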); details: CellTiter-Glo ATP luminescence
# [5] = SU-DIPG-VI glioma cell viability, MIPE4.0 library, CellTiter-Glo luminescence, qHTS (AID 1347066; cut-off not given, nearly all actives have AC50 up to about 30 µM;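 note: cells exposed to compound for 48 hours before readout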); details: CellTiter-Glo ATP luminescence
# [6] = modifiers of HSF1 nuclear foci, imaging, Selleck Cancer Library (AID 1347162; in the data active = plate-normalised HSF1 focus index below about 0.46); details: human cells, at 10 µM; SSMD: measured here: HSF1 foci SSMD mean; cell count: measured here: cell number; plate-normalised HSF1 focus index: stronger effect = lower value
# [7] = ovarian cancer cell viability with rucaparib, profiling panel, oncology-focused library, rucaparib conditional (AID 1508598); details: patient-derived ovarian cancer cells, CellTiter-Glo viability, 144 h, stronger effect = lower value
# [8] = LFS_MB_P medulloblastoma growth inhibition, cell-based, chromothripsis tumors, cisplatin or BGB combos (AID 1671449; in the data active = inhibition above about 80%;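 note: cells exposed for 96 hours; 0% = vehicle DMSO and 100% = killing by high DMSO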); details: LFS_MB_P medulloblastoma cells
# [9] = HDN33 neuroblastoma growth inhibition, cell-based, chromothripsis tumors, cisplatin or BGB combos (AID 1671450; in the data active = inhibition above about 80%;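 note: cells exposed to compound for four days; 0% = vehicle DMSO and 100% = cell killing by high DMSO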); details: HDN33 neuroblastoma cells, stronger effect = higher value
# [10] = ICB984 medulloblastoma cell growth inhibition, synergistic combos for chromothripsis tumors, cisplatin or BGB combos (AID 1671451; call rule not given here;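 note: cells exposed for 96 hours before readout; 0% = vehicle DMSO and 100% = killing by high DMSO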); details: ICB984 medulloblastoma cells, drug combinations, stronger effect = higher value
# [11] = HTB85 osteosarcoma cell growth inhibition, synergistic combos for chromothripsis tumors, BGB or cisplatin IC20 combos (AID 1671453; in the data active = inhibition above about 80%;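 note: cells exposed for 96 hours before readout; 0% = vehicle DMSO and 100% = high DMSO killing control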); details: HTB85 osteosarcoma cells, drug combinations, stronger effect = higher value
# [12] = MDA-MB-436 breast carcinoma cell growth inhibition, synergistic combos for chromothripsis tumors, BGB or cisplatin combos (AID 1671458; call rule not given here;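 note: cells exposed for 96 hours; 0% = vehicle DMSO and 100% = killing by high DMSO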); details: MDA-MB-436 breast carcinoma growth inhibition, drug combinations, stronger effect = higher value
# [13] = growth inhibition of BT084 medulloblastoma cells, cell-based, ICGC_MB145, cisplatin and BGB IC40 combos (AID 1671461; in the data active = inhibition above about 80%;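 note: cells exposed to drugs for 96 hours; 0% = vehicle DMSO and 100% = high DMSO full killing control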); details: drug combinations, stronger effect = higher value
# [14] = growth inhibition of RCMB18 medulloblastoma cells, cell-based, cisplatin and BGB IC40 combos (AID 1671462; in the data active = inhibition above about 80%;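 note: cells exposed to compound for four days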); details: stronger effect = higher value
# [15] = growth inhibition of CRL1545 osteosarcoma cells, cell-based, cisplatin and BGB IC20 combos (AID 1671464; in the data active = inhibition above about 80%;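 note: cells exposed to compound for 96 hours before readout; 0% = vehicle DMSO and 100% = high DMSO killing control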); details: stronger effect = higher value
# [16] = measured here: with BGB IC20 combination, at 0.5 µM
# [17] = measured here: with cisplatin IC20 combination, at 0.5 µM
compound,measurement,setting,value
C/C(=C\C(=O)Nc1ccccc1C(=O)O)c1ccc2ccccc2c1,outcome,[1],inactive
same,outcome,[2],inactive
same,outcome,[3],inactive
same,outcome,[4],inactive
same,outcome,[5],inactive
same,SSMD,[6],2.21 and 1.02
same,cell count,[6],7410 and 6940
same,plate-normalised HSF1 focus index,[6],1.08 (inactive) and 1.06 (inactive)
same,viability,"[7]; at 0.000305 µM, OCI-C5x cells, with rucaparib 10 µM, 100% = cells with rucaparib alone",89.1% (active)
same,viability,"[7]; at 0.000305 µM, OCI-C5x cells, without rucaparib",109% (inactive)
same,viability,"[7]; at 0.000305 µM, OCI-P5x cells, with rucaparib 20 µM, 100% = cells with rucaparib alone",107% (inactive)
same,viability,"[7]; at 0.000305 µM, OCI-P5x cells, without rucaparib",103% (inactive)
same,viability,"[7]; at 0.00122 µM, OCI-C5x cells, with rucaparib 10 µM, 100% = cells with rucaparib alone",102% (inactive)
same,viability,"[7]; at 0.00122 µM, OCI-C5x cells, without rucaparib",107% (inactive)
same,viability,"[7]; at 0.00122 µM, OCI-P5x cells, with rucaparib 20 µM, 100% = cells with rucaparib alone",96.8% (active)
same,viability,"[7]; at 0.00122 µM, OCI-P5x cells, without rucaparib",101% (inactive)
same,viability,"[7]; at 0.00488 µM, OCI-C5x cells, with rucaparib 10 µM, 100% = cells with rucaparib alone",92.9% (active)
same,viability,"[7]; at 0.00488 µM, OCI-C5x cells, without rucaparib",110% (inactive)
same,viability,"[7]; at 0.00488 µM, OCI-P5x cells, with rucaparib 20 µM, 100% = cells with rucaparib alone",112% (inactive)
same,viability,"[7]; at 0.00488 µM, OCI-P5x cells, without rucaparib",103% (inactive)
same,viability,"[7]; at 0.0195 µM, OCI-C5x cells, with rucaparib 10 µM, 100% = cells with rucaparib alone",111% (inactive)
same,viability,"[7]; at 0.0195 µM, OCI-C5x cells, without rucaparib",111% (inactive)
same,viability,"[7]; at 0.0195 µM, OCI-P5x cells, with rucaparib 20 µM, 100% = cells with rucaparib alone",106% (inactive)
same,viability,"[7]; at 0.0195 µM, OCI-P5x cells, without rucaparib",112% (inactive)
same,viability,"[7]; at 0.0781 µM, OCI-C5x cells, with rucaparib 10 µM, 100% = cells with rucaparib alone",95.3% (active)
same,viability,"[7]; at 0.0781 µM, OCI-C5x cells, without rucaparib",104% (inactive)
same,viability,"[7]; at 0.0781 µM, OCI-P5x cells, with rucaparib 20 µM, 100% = cells with rucaparib alone",109% (inactive)
same,viability,"[7]; at 0.0781 µM, OCI-P5x cells, without rucaparib",113% (inactive)
same,viability,"[7]; at 0.313 µM, OCI-C5x cells, with rucaparib 10 µM, 100% = cells with rucaparib alone",94.4% (active)
same,viability,"[7]; at 0.313 µM, OCI-C5x cells, without rucaparib",111% (inactive)
same,viability,"[7]; at 0.313 µM, OCI-P5x cells, with rucaparib 20 µM, 100% = cells with rucaparib alone",109% (inactive)
same,viability,"[7]; at 0.313 µM, OCI-P5x cells, without rucaparib",110% (inactive)
same,viability,"[7]; at 1.25 µM, OCI-C5x cells, with rucaparib 10 µM, 100% = cells with rucaparib alone",95.9% (active)
same,viability,"[7]; at 1.25 µM, OCI-C5x cells, without rucaparib",108% (inactive)
same,viability,"[7]; at 1.25 µM, OCI-P5x cells, with rucaparib 20 µM, 100% = cells with rucaparib alone",116% (inactive)
same,viability,"[7]; at 1.25 µM, OCI-P5x cells, without rucaparib",118% (inactive)
same,viability,"[7]; at 5 µM, OCI-C5x cells, with rucaparib 10 µM, 100% = cells with rucaparib alone",89.8% (active)
same,viability,"[7]; at 5 µM, OCI-C5x cells, without rucaparib",98.2% (active)
same,viability,"[7]; at 5 µM, OCI-P5x cells, with rucaparib 20 µM, 100% = cells with rucaparib alone",119% (inactive)
same,viability,"[7]; at 5 µM, OCI-P5x cells, without rucaparib",117% (inactive)
same,inhibition,"[8]; at 0.5 µM, stronger effect = higher value",102% (active) and -1.28% (inactive)
same,inhibition,"[8]; measured here: combination with BGB IC20, at 0.005 µM",9.03% and -7.31%
same,inhibition,"[8]; measured here: combination with BGB IC40, at 0.005 µM",-18.4% and -24.9%
same,inhibition,"[8]; measured here: combination with BGB IC40, at 0.05 µM",19.3% and -24.1%
same,inhibition,"[8]; measured here: combination with cisplatin, at 0.5 µM, stronger effect = higher value",113% and 3.01%
same,inhibition,"[8]; measured here: combination with cisplatin, at 5 µM, stronger effect = higher value",13.4% and -26.4%
same,inhibition,"[9]; BGB combo, at 5 µM",-23.7% and -49.5%
same,inhibition,[9]; at 0.5 µM,-19.3% (inactive) and -46.7% (inactive)
same,inhibition,"[9]; cisplatin combo, at 5 µM",-7.72% and -22.6%
same,inhibition,[9]; [16],-14.6% and -44.4%
same,inhibition,[9]; [17],-15.2% and -49.7%
same,inhibition,"[9]; single agent, at 5 µM",-14% and -26%
same,inhibition,"[10]; BGB IC20 combo, at 0.005 µM",-36.5% and -10.3%
same,inhibition,"[10]; BGB IC40 combo, at 0.005 µM",5.4% and -31%
same,inhibition,"[10]; BGB IC40 combo, at 0.05 µM",-10.6% and -21.5%
same,inhibition,[10]; at 0.5 µM,-6.99% (inactive) and -24.5% (inactive)
same,inhibition,"[10]; cisplatin combo, at 0.05 µM",-10.6% and -25.9%
same,inhibition,"[10]; cisplatin combo, at 0.5 µM",-7.39% and -29.2%
same,inhibition,"[10]; cisplatin combo, at 5 µM",6.72% and -34%
same,inhibition,"[10]; measured here: 5 uM single agent, at 5 µM",-9.64% and -30.6%
same,inhibition,[11]; at 0.5 µM,-22.4% (inactive) and -26.8% (inactive)
same,inhibition,"[11]; measured here: with BGB IC20, at 0.5 µM",-27.7% and -32.5%
same,inhibition,"[11]; measured here: with BGB IC20, at 5 µM",-14.9% and -24.4%
same,inhibition,"[11]; measured here: with cisplatin IC20, at 0.5 µM",-22.7% and -28.1%
same,inhibition,"[11]; measured here: with cisplatin IC20, at 5 µM",-19.8% and -17.3%
same,inhibition,"[11]; single agent, at 5 µM",-20.6% and -16.3%
same,inhibition,[12]; at 0.5 µM,-3.17% (inactive) and -21% (inactive)
same,inhibition,"[12]; measured here: BGB combination, at 0.5 µM",-3.42% and -32.5%
same,inhibition,"[12]; measured here: BGB combination, at 5 µM",-2.03% and -11.9%
same,inhibition,"[12]; measured here: cisplatin combination, at 0.5 µM",-4.64% and -12.8%
same,inhibition,"[12]; measured here: cisplatin combination, at 5 µM",-4.62% and -6.3%
same,inhibition,[13]; at 0.5 µM,-6.83% (inactive) and -5.19% (inactive)
same,inhibition,"[13]; cisplatin combination, at 0.5 µM",-15% and -25.6%
same,inhibition,"[13]; cisplatin combination, at 5 µM",-24.9% and -2.65%
same,inhibition,"[13]; measured here: BGB IC40 combination 0.05 uM, at 0.05 µM",-17.8% and 7.75%
same,inhibition,"[13]; single agent, at 5 µM",11.2% and -10.1%
same,inhibition,[14]; at 0.5 µM,-1.42% (inactive) and -24.1% (inactive)
same,inhibition,"[14]; cisplatin combo, at 5 µM",5.73% and -10.2%
same,inhibition,"[14]; measured here: BGB IC40 combination, at 0.05 µM",-5.49% and -16.6%
same,inhibition,"[14]; measured here: combination with cisplatin, at 0.5 µM",-31.4% and -50.1%
same,inhibition,"[14]; single agent, at 5 µM",-4.52% and -12.1%
same,inhibition,[15]; at 0.5 µM,-35.2% (inactive) and -65.1% (inactive)
same,inhibition,[15]; [16],-24.4% and -56.6%
same,inhibition,[15]; [17],-40.6% and -72.1%
same,inhibition,"[15]; single agent, at 0.05 µM",-15.5% and -44.7%
same,inhibition,"[15]; single agent, at 5 µM",-12.5% and -53.7%
COc1ccc2cc([S+]([O-])Cc3ncc(C)c(OC)c3C)nc2c1,outcome,[1],inactive
same,outcome,[2],inactive
same,outcome,[3],inactive
same,outcome,[5],inactive
